# Laboratory results published in PubChem BioAssay.
# Active and inactive are the calls of the source.
# Tests used:
# Albumin (Bos taurus) = Albumin (Bos taurus) (UniProt P02769); test: compounds binding labelled BSA control protein – biochemical, small-molecule microarray, Alexa647 label, 635/667 nm fluorescence, artefact control for SMM control protein annotation, profiling panel (AID 1118); settings: BSA-A647 binding, fluorescence 635 nm, higher = more signal;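 also: score merges 667 nm emission intensity and signal-to-noise per printed compound spot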
# [1] = probe aXIP binding to arrayed compounds – biochemical, NeuroSMM set, 635/667 nm fluorescence, primary screen (AID 1119); settings: small-molecule microarray, higher = more signal, called active from +8 up or from −8 down;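 also: probe is the protein aXip251-270 applied at 1 µg/mL to compound-printed slides; binding of probe to printed compounds measured as 667 nm fluorescence plus signal to noise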
# [2] = probe aNOTCH3 binding on compound microarray – biochemical, small-molecule microarray, 635/667 nm fluorescence, primary screen (AID 1120); settings: higher = more signal;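 also: probe is a biotin-tagged antibody raised against NOTCH3 rather than NOTCH3 protein; score merges spot fluorescence near 667 nm with spot signal to noise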
# [3] = probe aNOTCH2 binding on compound microarray – biochemical, small-molecule microarray, 635/667 nm fluorescence, primary screen (AID 1121); settings: higher = more signal;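 also: score merges feature fluorescence read at 667 nm with its signal to noise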
# [4] = molecular target: Carbonic anhydrase 2 (Homo sapiens) (UniProt P00918); test: compounds binding carbonic anhydrase 2 – biochemical, small-molecule microarray, Alexa647-labelled CAII, profiling panel (AID 1122); settings: CAII-A647 binding fluorescence, higher = more signal
# [5] = COS7 lysate on small-molecule microarray, probe aHis, 635 nm (AID 1123); settings: COS7 cell lysate, fluorescence, higher = more signal;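 also: z-score combines 667nm fluorescence intensity with signal-to-noise per printed compound spot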
# [6] = probe aLAP1 signal on lysate-treated microarray – cell lysate, small-molecule microarray, COS7 lysate, primary screen (AID 1124); settings: probe aLAP1, fluorescence, higher = more signal;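 also: lysate comes from COS7 cells expressing LAP1 and is applied at 0.3 µg/mL; score merges spot fluorescence near 667 nm with signal-to-noise over triplicate slides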
# Sam68 (KHDRBS1) = test: compounds binding KHDRBS1 protein – biochemical, small-molecule microarray, 635 nm fluorescence, primary screen (AID 1125); settings: higher = more signal;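 also: score merges 667 nm channel intensity with signal to noise over triplicate slides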
# [7] = system: Chordin-like protein 2 (CHRDL2); test: compounds binding chordin-like 2 – biochemical, small-molecule microarray, 635 nm fluorescence, primary screen (AID 1126); settings: fluorescence 635 nm, higher = more signal;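 also: printed compound slides probed with Chrdl2 protein at 4 µg/mL for 1 h at 4 C; score merges 667 nm emission intensity with signal to noise over three replicate slides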
# [8] = molecular target: Concanavalin-A (Canavalia ensiformis) (UniProt P02866); test: compounds binding concanavalin A lectin – biochemical, small-molecule microarray, Alexa647 label, 635 nm, artefact control for SMM control protein annotation, primary screen (AID 1127); settings: ConA-A647 binding fluorescence, higher = more signal;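 also: z combines 667 nm emission intensity with signal-to-noise across three replicate slides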
# [9] = compounds binding Alexa647 anti-His antibody – biochemical, small-molecule microarray, 635 nm fluorescence, artefact control for SMM control protein annotation, primary screen (AID 1128); settings: higher = more signal;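 also: score merges feature fluorescence with signal-to-noise for each printed compound spot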
# [10] = system: Human papillomavirus type 1a E7 protein (residues 1-88); test: HPV1a E7 small-molecule binders, primary screen, biochemical, small-molecule microarray, residues 1-88, 635 nm (AID 1129); settings: small-molecule microarray binding, fluorescence 635 nm; higher = more signal
# [11] = molecular target: Focal adhesion kinase 1 (Homo sapiens) (UniProt Q05397); test: PTK2 protein binding on printed compound slides – biochemical, small-molecule microarray, 635/667 nm fluorescence, BSA, DTT, primary screen (AID 1130); settings: 635 nm fluorescence, higher = more signal;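 also: composite of spot emission at 667 nm and signal to noise over triplicate slides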
# [12] = system: Fibrinogen (Alexa647-labelled); test: Alexa647-fibrinogen binding to printed small molecules – biochemical, small-molecule microarray, 635/667 nm fluorescence, artefact control for SMM control-protein annotation, profiling panel (AID 1131); settings: fibrinogen-A647 binding fluorescence, higher = more signal;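 also: z-score merges 667 nm fluorescence with per-spot signal-to-noise over triplicate slides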
# [13] = molecular target: Follistatin (Homo sapiens) (UniProt P19883); test: FST protein binding to printed compounds – biochemical, small-molecule microarray, 635/667 nm fluorescence, primary screen (AID 1132); settings: 635 nm fluorescence, higher = more signal
# [14] = molecular target: Fibroblast growth factor 2 (Homo sapiens) (UniProt P09038); test: basic fibroblast growth factor binding to printed compounds – biochemical, small-molecule microarray, 635/667 nm fluorescence, primary screen (AID 1133); settings: FGF2, fluorescence 635/667, higher = more signal
# [15] = JC-1 mitochondrial potential readout, lung cancer cells – cell-based, A549, JC-1 fluorescence, basal, 24 h, 100 nL, profiling panel (AID 1138); settings: higher = more signal;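 also: A549 lung adenocarcinoma cells under basal conditions with no added stimulus; test concentration not given here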
# Lefty1 = Lefty1 protein binding to printed compounds – biochemical, small-molecule microarray, 635/667 nm fluorescence, primary screen (AID 1139); settings: fluorescence 635/667, higher = more signal
# [16] = system: wheat germ agglutinin (Triticum aestivum), Alexa647-labelled; test: Alexa647-WGA lectin binding to printed small molecules – biochemical, small-molecule microarray, 635/667 nm fluorescence, artefact control for SMM control-protein annotation, profiling panel (AID 1140); settings: WGA-A647 binding, 635 nm fluorescence, higher = more signal;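 also: score merges 667 nm feature emission with signal to noise over triplicate slides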
# [17] = molecular target: Luciferin 4-monooxygenase (Photinus pyralis) (UniProt P08659); test: inhibition of purified Photinus pyralis luciferase – biochemical, luminescence, purified enzyme, 2006 set, primary screen (AID 1141); settings: purified firefly luciferase, SteadyGlo luminescence, 30 min; higher = more signal, called active from +8 up or from −8 down;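 also: cell-free assay with purified firefly luciferase at 100 ng per well in PBS; test concentration not given here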
# Sequence of Luciferin 4-monooxygenase (Photinus pyralis) (P08659 whole entry, looked up): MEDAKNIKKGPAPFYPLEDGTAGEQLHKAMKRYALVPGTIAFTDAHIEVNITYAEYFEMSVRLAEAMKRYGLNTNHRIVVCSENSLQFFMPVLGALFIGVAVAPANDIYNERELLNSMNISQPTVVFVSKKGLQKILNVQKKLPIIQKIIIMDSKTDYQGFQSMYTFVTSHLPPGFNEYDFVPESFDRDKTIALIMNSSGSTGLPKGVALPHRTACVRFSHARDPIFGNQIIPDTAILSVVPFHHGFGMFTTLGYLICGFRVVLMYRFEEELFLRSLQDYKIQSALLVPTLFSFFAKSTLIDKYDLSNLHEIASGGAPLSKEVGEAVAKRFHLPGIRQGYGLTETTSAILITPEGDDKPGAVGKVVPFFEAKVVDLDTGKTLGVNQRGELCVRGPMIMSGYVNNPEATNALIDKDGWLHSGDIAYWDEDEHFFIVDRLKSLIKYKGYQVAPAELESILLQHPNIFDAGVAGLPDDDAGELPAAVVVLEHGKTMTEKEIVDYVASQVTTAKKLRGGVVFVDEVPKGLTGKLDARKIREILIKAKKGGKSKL
# Sequence of Concanavalin-A (Canavalia ensiformis) (P02866 whole entry, looked up): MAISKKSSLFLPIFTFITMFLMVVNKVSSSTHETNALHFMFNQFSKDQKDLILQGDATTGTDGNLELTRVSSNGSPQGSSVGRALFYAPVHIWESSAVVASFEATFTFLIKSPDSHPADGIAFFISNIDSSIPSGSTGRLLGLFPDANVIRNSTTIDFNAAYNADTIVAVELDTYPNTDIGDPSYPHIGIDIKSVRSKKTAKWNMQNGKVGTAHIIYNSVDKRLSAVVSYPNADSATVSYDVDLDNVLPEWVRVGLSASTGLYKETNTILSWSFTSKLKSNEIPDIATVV
# Sequence of Focal adhesion kinase 1 (Homo sapiens) (Q05397 whole entry, looked up): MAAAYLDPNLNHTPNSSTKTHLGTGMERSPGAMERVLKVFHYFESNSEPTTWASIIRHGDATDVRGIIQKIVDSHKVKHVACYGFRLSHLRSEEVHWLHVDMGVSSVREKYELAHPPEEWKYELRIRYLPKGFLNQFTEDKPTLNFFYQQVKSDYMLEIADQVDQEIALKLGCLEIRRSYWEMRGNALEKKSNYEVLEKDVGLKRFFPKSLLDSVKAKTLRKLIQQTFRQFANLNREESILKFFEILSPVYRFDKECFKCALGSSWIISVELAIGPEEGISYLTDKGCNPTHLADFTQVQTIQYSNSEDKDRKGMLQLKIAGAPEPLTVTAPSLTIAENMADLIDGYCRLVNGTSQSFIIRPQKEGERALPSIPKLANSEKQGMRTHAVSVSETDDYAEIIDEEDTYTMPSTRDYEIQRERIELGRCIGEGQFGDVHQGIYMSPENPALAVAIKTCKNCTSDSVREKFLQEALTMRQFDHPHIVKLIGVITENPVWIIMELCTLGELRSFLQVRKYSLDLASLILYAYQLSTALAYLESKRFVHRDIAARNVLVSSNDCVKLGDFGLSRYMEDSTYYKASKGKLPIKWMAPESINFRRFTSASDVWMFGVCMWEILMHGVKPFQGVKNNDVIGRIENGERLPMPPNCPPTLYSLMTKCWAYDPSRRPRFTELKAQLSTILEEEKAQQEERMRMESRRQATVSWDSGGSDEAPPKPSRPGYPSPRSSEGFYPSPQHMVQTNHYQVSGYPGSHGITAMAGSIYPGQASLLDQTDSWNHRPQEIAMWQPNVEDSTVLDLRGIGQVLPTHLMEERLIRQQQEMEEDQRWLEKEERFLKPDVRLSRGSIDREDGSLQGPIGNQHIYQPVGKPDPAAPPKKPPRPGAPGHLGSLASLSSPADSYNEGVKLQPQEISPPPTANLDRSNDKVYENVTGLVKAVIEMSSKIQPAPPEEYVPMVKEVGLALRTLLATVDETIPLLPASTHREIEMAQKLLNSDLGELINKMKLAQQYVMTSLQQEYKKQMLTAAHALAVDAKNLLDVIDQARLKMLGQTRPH
# Sequence of Albumin (Bos taurus) (P02769 whole entry, looked up): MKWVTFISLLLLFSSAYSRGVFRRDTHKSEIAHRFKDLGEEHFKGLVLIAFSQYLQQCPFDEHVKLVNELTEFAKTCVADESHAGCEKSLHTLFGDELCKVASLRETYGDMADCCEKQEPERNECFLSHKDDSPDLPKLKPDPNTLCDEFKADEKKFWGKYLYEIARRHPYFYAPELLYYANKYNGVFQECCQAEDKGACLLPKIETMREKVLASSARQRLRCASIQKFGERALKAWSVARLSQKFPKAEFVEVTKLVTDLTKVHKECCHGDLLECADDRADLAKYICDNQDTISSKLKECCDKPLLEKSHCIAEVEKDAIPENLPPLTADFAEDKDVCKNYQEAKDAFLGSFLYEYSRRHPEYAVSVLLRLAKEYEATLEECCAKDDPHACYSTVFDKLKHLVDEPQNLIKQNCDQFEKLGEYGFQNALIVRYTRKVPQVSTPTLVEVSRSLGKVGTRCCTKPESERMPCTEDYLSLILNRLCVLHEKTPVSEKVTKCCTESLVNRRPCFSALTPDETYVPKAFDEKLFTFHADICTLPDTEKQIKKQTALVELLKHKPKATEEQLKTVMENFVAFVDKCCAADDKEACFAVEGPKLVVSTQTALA
# Sequence of Fibroblast growth factor 2 (Homo sapiens) (P09038 whole entry, looked up): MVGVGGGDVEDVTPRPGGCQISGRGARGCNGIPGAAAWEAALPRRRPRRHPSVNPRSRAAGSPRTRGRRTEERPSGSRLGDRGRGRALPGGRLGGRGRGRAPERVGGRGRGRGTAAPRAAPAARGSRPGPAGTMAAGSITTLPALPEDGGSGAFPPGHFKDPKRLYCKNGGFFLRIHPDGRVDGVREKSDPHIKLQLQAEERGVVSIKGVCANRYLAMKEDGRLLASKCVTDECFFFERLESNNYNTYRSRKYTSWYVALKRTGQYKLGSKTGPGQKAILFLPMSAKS
# Sequence of Follistatin (Homo sapiens) (P19883 whole entry, looked up): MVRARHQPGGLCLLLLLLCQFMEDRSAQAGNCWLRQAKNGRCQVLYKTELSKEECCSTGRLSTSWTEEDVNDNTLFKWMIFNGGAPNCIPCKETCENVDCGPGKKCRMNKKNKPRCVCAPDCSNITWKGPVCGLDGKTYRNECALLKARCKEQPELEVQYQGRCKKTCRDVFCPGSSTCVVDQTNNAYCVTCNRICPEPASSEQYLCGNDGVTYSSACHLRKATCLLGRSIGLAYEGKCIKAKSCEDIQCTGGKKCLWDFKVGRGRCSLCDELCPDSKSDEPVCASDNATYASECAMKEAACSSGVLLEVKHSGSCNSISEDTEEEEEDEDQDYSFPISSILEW
Compound,composite z-score (Albumin (Bos taurus)),composite Z-score [1],composite z-score [2],composite z-score [3],composite z-score [4],composite z-score [5],composite z-score [6],composite z-score (Sam68 (KHDRBS1)),composite z-score [7],composite z-score [8],composite z-score [9],composite z-score [10],composite z-score [11],composite z-score [12],composite z-score [13],composite z-score [14],z-score [15],composite z-score (Lefty1),composite z-score [16],z-score [17]
CC(=O)NCCCC[C@@H]1NC(=O)[C@@H]2C[C@H](C(=O)NCc3ccc(F)cc3)[C@H](c3cccc(OCCO)c3)N2C1=O,0.188,0.328 (inactive),-0.226,0.0383,0.659,1.07,0.19,0.506,0.174,0.474,1.6,0.308,-0.135,0.371,1.3,1.7,1.25,0.115,-0.087,-0.425 (inactive)
COC(=O)C(CC#Cc1ccc2c(c1)[C@]1(C(=O)N2)[C@H](C(=O)N2CCCCCCC2)[C@H]2C(=O)O[C@H](c3ccccc3)[C@H](c3ccccc3)N2[C@@H]1c1ccc(O)cc1)C(=O)OC,-0.264,0.448 (inactive),-0.379,-0.0829,-0.59,-0.437,0.39,-0.92,-1.32,0.266,-0.231,-1.54,-0.222,-2.05,-0.408,-1.1,-1.03,-0.227,-1.42,-0.269 (inactive)
O=C1O[C@@H](c2ccccc2)[C@@H](c2ccccc2)N2[C@@H](c3ccccc3OCCO)[C@]3(C(=O)Nc4ccc(C#CC5=CCCCC5)cc43)[C@@H](C(=O)O)[C@H]12,0.664,-0.114 (inactive),0.0563,-0.0391,0.549,1.67,0.659,1.33,-0.241,1.08,1.91,1.19,0.705,0.934,1.14,0.301,-2.32,0.699,1.17,-5.86 (inactive)
C#CCCCON=C1C[C@@H](O)[C@@H](O)[C@@H]2[C@@H]3C(=O)N(Cc4ccc5c(c4)OCO5)C(=O)[C@@H]3CC[C@@H]12,0.352,-0.0164 (inactive),0.0225,-0.148,0.227,0.537,-0.0088,0.005,0.187,0.858,2.73,0.226,-0.0967,0.903,0.669,0.0999,0.505,0.847,1.14,0.76 (inactive)
O=C(N1CCCCC1)[C@@]1(CCS(=O)(=O)c2ccccc2)N=C(c2ccc(OCCCO)cc2)O[C@H]1c1ccccc1,-0.0092,-0.595 (inactive),0.0876,-0.0872,0.663,3.28,0.343,1.29,-0.58,0.639,1.9,1.26,0.556,0.328,1.25,-0.0973,0.216,-0.0953,0.0324,-1.32 (inactive)
COCC(=C=CC[C@H](O)c1ccc(OCCO)cc1)C[C@H](O)c1ccccn1,-0.769,1.14 (inactive),-0.217,-0.0942,0.603,0.257,-0.0662,0.359,-0.6,0.0109,-0.0301,0.401,-0.389,-0.263,0.193,0.0116,1.92,0.233,-0.32,-2.45 (inactive)
C=CCC(OC(C)=O)[C@@H]1[C@@H](N(Cc2ccc(-c3cccc(C(F)(F)F)c3)o2)C(=O)Cc2ccc(F)cc2)c2cc(OCCCO)ccc2N1C(=O)c1ccc(-c2ccccc2)cc1 (stereo not given in full),-0.701,-0.014 (inactive),-0.0996,-0.154,-0.215,-0.197,0.0045,-0.443,-0.294,-1.04,-0.656,-0.922,-0.131,-0.531,0.16,-0.246,1.74,-0.173,0.294,-0.306 (inactive)
C[C@H]1NC(=O)[C@@H](C)NC(=O)[C@@]23C(=O)N[C@@H](Cc4ccccc4)C2[C@H](C)[C@@]2(C)O[C@H]2C3/C=C/C/C=C\CNC1=O (stereo not given in full),-0.631,0.0894 (inactive),-0.195,-0.126,0.502,-0.482,-0.599,-0.344,0.274,-0.888,-0.759,-1.84,-0.801,-0.388,0.117,0.0213,1.07,-0.0767,0.0969,-0.919 (inactive)
COCCOC(=O)N1C(=O)[C@@]2(c3cc(C#CCNC(N)=O)ccc31)[C@H](C(=O)N1CCCCCCC1)[C@H]1C(=O)O[C@H](c3ccccc3)[C@H](c3ccccc3)N1[C@@H]2c1ccccc1OCCO,0.328,1.01 (inactive),0.555,0.0231,0.171,0.963,0.417,1.14,0.573,1.08,0.455,1.14,0.784,0.47,1.33,0.385,-0.751,1.21,0.835,-0.201 (inactive)
COC(=O)C[C@H]1O[C@]2(C(=O)N(Cc3ccccc3)c3ccc(I)cc32)[C@@H](C)[C@@H]1[Si](C)(C)c1ccc(OC)cc1,0.298,0.167 (inactive),-0.185,-0.0956,-0.228,-0.322,-0.0227,-0.879,0.0477,-0.0276,-0.421,-0.807,-0.172,-0.774,-0.274,-0.222,0.0578,-0.603,0.322,0.417 (inactive)
COc1ccc(NN2C(C(O)c3cc(OC)c(OC)c(OC)c3)C=CC3C(=O)N(C4CCCCC4)C(=O)C32)cc1 (stereo not given),1.02,0.487 (inactive),0.831,0.531,0.211,2.42,0.754,1.3,-1.2,1.1,0.717,1.21,1.06,0.965,0.412,-0.418,0.469,0.133,1.22,0.582 (inactive)
